Results filed as inconclusive are left out. A call without a number means that no potency is given here. Calls of active or inactive are those of the source. The call rests on the fitted dose curve.

Potency data for one compound are collected here from PubChem BioAssay (Tox21).

The test can be described thus: p53 small molecule agonists, cell-based qHTS assay with rat liver microsomes (AID 1963578). The procedure, abridged: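 Rat liver microsome activation: microsomes 0.5 mg/mL, NADPH 0.5 mg/mL final; p53RE-bla cells, 16 h 37 C; LiveBLAzer readout, 2 h RT dark.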

For `N[C@@H]1C[C@H]1c1ccccc1`, the Potency result was “inactive”.
